Results published in the supplement of paper PMC6555819.

Legend:
Experiment in all cases: PBM binding z-score (relative to random genomic background probes); higher = stronger binding; sequences stand for … in GC…GCGATTGACAGCGTAGAATGAAGG
[1] = tested on: FXR:RXRa (NR concentration 270 nM, RXRa partner concentration 90 nM)
Outline: (§1)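 Each nuclear receptor dimer, without ligand, was incubated for 1 h on custom Agilent 4×180K protein-binding microarrays. Binding was detected with antibodies against each partner (one per run), and scanned fluorescence was regression-normalized. The binding z-scores are referenced to random human genomic background probes.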

[2] = tested on: LXRa:RXRa (NR concentration 270 nM, RXRa partner concentration 90 nM)
Outline: as §1

[3] = tested on: LXRa homodimer (NR concentration 270 nM)
Outline: as §1

[4] = tested on: LXRb:RXRa (NR concentration 270 nM, RXRa partner concentration 90 nM)
Outline: as §1

[5] = tested on: LXRb homodimer (NR concentration 270 nM)
Outline: as §1

[6] = tested on: PPARa:RXRa (NR concentration 270 nM, RXRa partner concentration 90 nM)
Outline: as §1

[7] = tested on: PPARg:RXRa (NR concentration 180 nM, RXRa partner concentration 90 nM)
Outline: as §1

[8] = tested on: PPARg:RXRa 270nM:90nM, anti-RXR (NR concentration 270 nM, RXRa partner concentration 90 nM)
Outline: as §1

[9] = tested on: PPARg:RXRa 30nM:10nM, anti-RXR (NR concentration 30 nM, RXRa partner concentration 10 nM)
Outline: as §1

[10] = tested on: PPARg:RXRa 90nM:30nM, anti-RXR (NR concentration 90 nM, RXRa partner concentration 30 nM)
Outline: as §1

[11] = tested on: PPARg:RXRa DBDmut IVT, anti-RXR (DBD mutation: RXRa K156A/R161A, NR concentration 270 nM, RXRa partner concentration 90 nM)
Outline: as §1

[12] = tested on: PPARg:RXRa IVT, anti-PPARg (NR concentration 270 nM, RXRa partner concentration 90 nM)
Outline: as §1

[13] = tested on: PPARg DBDmut:RXRa IVT, anti-PPARg (DBD mutation: PPARg1 K132A/R137A, NR concentration 270 nM, RXRa partner concentration 90 nM)
Outline: as §1

[14] = tested on: PPARg DBDmut IVT, anti-PPARg (DBD mutation: PPARg1 K132A/R137A, NR concentration 270 nM)
Outline: as §1

[15] = tested on: PPARg homodimer (NR concentration 180 nM)
Outline: as §1

[16] = tested on: PXR:RXRa (NR concentration 270 nM, RXRa partner concentration 90 nM)
Outline: as §1

[17] = tested on: PXR homodimer (NR concentration 270 nM)
Outline: as §1

[18] = tested on: RARa:RXR (NR concentration 270 nM, RXRa partner concentration 90 nM)
Outline: as §1

[19] = tested on: RARa homodimer (NR concentration 270 nM)
Outline: as §1

[20] = tested on: RARb:RXRa (NR concentration 270 nM, RXRa partner concentration 90 nM)
Outline: as §1

| Sequence | PBM binding z-score [1] | PBM binding z-score [2] | PBM binding z-score [3] | PBM binding z-score [4] | PBM binding z-score [5] | PBM binding z-score [6] | PBM binding z-score [7] | PBM binding z-score [8] | PBM binding z-score [9] | PBM binding z-score [10] | PBM binding z-score [11] | PBM binding z-score [12] | PBM binding z-score [13] | PBM binding z-score [14] | PBM binding z-score [15] | PBM binding z-score [16] | PBM binding z-score [17] | PBM binding z-score [18] | PBM binding z-score [19] | PBM binding z-score [20] |
| --- | --- | --- | --- | --- | --- | --- | --- | --- | --- | --- | --- | --- | --- | --- | --- | --- | --- | --- | --- | --- |
| TCTTGTAGATCATCAGGTTAAGAAAGCTGGCCAA | 0.48 | 0.703 | 0.27 | 0.642 | -0.0532 | 0.993 | -0.352 | 1.6 | 2.71 | 1.98 | 2.18 | 1.18 | 1.16 | 0.736 | 0.119 | 0.47 | -0.117 | 0.63 | 0.422 | 0.398 |
| CCTCGGAGGACAACAGGAGGCCAGAGCTGCCAGA | -0.418 | -0.512 | -0.358 | -1.07 | -0.956 | -0.509 | 0.0998 | -0.942 | -0.765 | -0.807 | -0.393 | -0.707 | -0.633 | -1.31 | -0.602 | -0.549 | -0.283 | -0.45 | -0.398 | 1.07 |
| CCGACTGGGGCATAAGCTTACCATAAGCCAGCCC | -0.673 | -0.689 | -0.589 | -0.747 | -1.15 | -0.16 | 0.765 | 1.04 | -0.348 | 0.228 | 2.59 | 1.57 | -1.09 | -1.16 | -0.394 | -0.775 | -0.649 | -0.694 | -0.632 | -0.11 |
| GGAACGAGGGCAAAGTTGATAACATCTGTCGACG | 1.57 | 1.1 | -0.134 | 1.12 | -0.18 | 4.13 | 7.22 | 7.08 | 6.1 | 7.67 | 3.83 | 4.15 | 0.399 | 0.51 | 1.5 | 1.23 | 0.336 | 1.49 | 0.102 | 2.25 |
| TGAATGAGGTTAACGATCAGGGAACGTGGCGTCG | 1.98 | 1.82 | -0.477 | 0.806 | -0.194 | 3.2 | 2.41 | 2.48 | 0.951 | 1.83 | 2.53 | 2.98 | 0.909 | 0.129 | 0.132 | 0.809 | -0.38 | 2.15 | -0.0277 | 2.01 |
| ACTAGCTGGCCAAGGGTCACTCAAGATTAGTCCG | 2.23 | 2.82 | 0.129 | 2.53 | -0.388 | 3.71 | 4.25 | 5.31 | 3.16 | 5.05 | -0.256 | 1.86 | -0.605 | -0.878 | 1.67 | 2.92 | -0.559 | 3.54 | -0.213 | 3.34 |
| GCTGCTAGGTCAAGTGATGGTCAGCTAAAGCTCG | 4.09 | 3.01 | 0.152 | 1.9 | -0.0819 | 3.57 | 2.46 | 3.13 | 0.591 | 2.12 | 4.64 | 4.05 | 0.0181 | -0.582 | 1.55 | 1.43 | -0.69 | 2.5 | -0.171 | 4.11 |
| TCTCGTAGATCAGCAGGTTAAGAAAGCTGGCCAA | -0.53 | -0.117 | -0.522 | 0.0597 | -1.13 | 0.428 | -0.691 | 1.22 | 2.41 | 2.08 | 1.33 | -0.478 | -0.653 | -0.513 | -0.593 | -0.00394 | -0.361 | 0.521 | -0.998 | -0.0596 |
